Assay outcomes from PubChem BioAssay.
HT1080NT lethal: qHTS for induction of synthetic lethality in tumor cells producing 2HG: qHTS for the HT-1080-NT fibrosarcoma cell line; HT-1080-NT fibrosarcoma viability, CellTiter-Glo ATP luminescence, 48 h; Potency, µM (highest dose often 46.1 µM), without a hit: at the highest dose activity, negative = less viability, actives largely listed as cytotoxic; actives 1.6% (n = 360,000);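 further: NT is the 2HG producing partner of a matched IDH1 knockdown line; 0% = DMSO-treated cells and -100% = media-only wells without cells; nearly all actives have a fitted effect of over 55% in size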
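Viability of the 2HG-overproducing fibrosarcoma line after 48 hours of compound exposure at 37 degrees C was determined by luminescence with CellTiter-Glo, and concentration-effect curves were then fitted and categorized.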
TDP1 cell CPT: qHTS for Inhibitors of human tyrosyl-DNA phosphodiesterase 1 (TDP1): qHTS in cells in presence of CPT; chicken DT40 Tdp1-/-;hTDP1 cells + 20 nM CPT, ATP luminescence, 48 h; Potency, µM (top dose mostly 46.2 µM), without a hit: at the top dose activity change, negative = growth inhibition, actives largely listed as inhibitors; actives 12% (n = 420,000); AID 686979, 2013; further: nearly all actives have a fitted effect of over 55% in size
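Chicken DT40 Tdp1-/- cells stably complemented with human TDP1 were seeded at 400 cells/well in medium containing 20 nM camptothecin, exposed to pin-transferred compounds, and grown at 37 °C for at least 48 hr. Viability was read as ATP luminescence.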
TDP1 cell noCPT: qHTS for Inhibitors of human tyrosyl-DNA phosphodiesterase 1 (TDP1): qHTS in cells in absence of CPT. DT40 Tdp1-/- hTDP1 cells, no CPT, ATP luminescence, 48 h. Potency, µM (highest dose often 46.2 µM), inactives show at the highest dose activity change, negative = growth inhibition, actives largely listed as inhibitors. actives 15% (n = 420,000); further: nearly all actives have a fitted effect of over 55% in size
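DT40 Tdp1-/-;hTDP1 cells, no CPT (DMSO vehicle only), 400 cells/well; compounds pin-transferred; ≥48 hr, 37 °C; CellTiter-Glo 30 min RT dark, luminescence read.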
KB-V1 MDR tox: qHTS assay for MDR1-selective chemotherapeutics: Primary screen using the drug-selected MDR subline cells KB-V1. KB-V1 MDR cells viability, CellTiter-Glo, 72 h. Potency, µM (top dose mostly 46.1 µM), most hits filed as cytotoxic. actives 3.4% (n = 400,000); further: nearly all actives have a fitted effect of over 60% in size
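KB-V1 MDR subline cells in DMEM (phenol-red free, 10% FBS) exposed to compounds in qHTS concentration series for 72 h at 37 degrees C. Viability read by CellTiter-Glo luminescence; concentration-effect curves fitted after normalization and correction.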
HT1080 IDH1KD tx: qHTS for induction of synthetic lethality in tumor cells producing 2HG: qHTS for the HT-1080-IDH1KD cell line | HT-1080 IDH1 knockdown viability, ATP luminescence, 48 h | Potency, µM (doses to about 46.1 µM), inactives show top-dose activity, negative = toxicity, usual class: cytotoxic | actives 2% (n = 360,000);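 further: 0% = DMSO wells and -100% = cell-free medium wells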
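In this qHTS, HT-1080 cells depleted of IDH1 are exposed for 48 h at 37 °C to compound titrations. Toxicity is scored from CellTiter-Glo luminescence, with DMSO as full viability and medium alone as none.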
KB-3-1 cytotox: qHTS assay for MDR1-selective chemotherapeutics: Primary screen using the parental adenocarcinoma cell KB-3-1. KB-3-1 viability, CellTiter-Glo ATP luminescence, 72 h. Potency, µM (top dose mostly 46.1 µM), most hits filed as cytotoxic. actives 1.4% (n = 400,000). AID 1347075, 2019; further: nearly all actives have a fitted effect of over 60% in size
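Luminescent ATP read-out (CellTiter-Glo) measures survival of drug-naive KB-3-1 cells after 72 h compound exposure at 37 °C. Titration series was screened from lowest to highest concentration, with DMSO vehicle plates as background controls.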
* marks the source's active call; other numbers are inactive results; i = inactive; ? = inconclusive; / = not tested or not shown; [ ] = dose if it differs, or a comment. An excerpt weighted towards active compounds, which were near 19% of everything screened. The call rests on the fitted dose curve; in most records, active means well fitted curve in the direction sought with a large enough effect; inconclusive means small, poorly fitted or top-dose-only effect, or another doubt; inactive means no such curve, though single readings can be large; an effect the other way counts as inactive or inconclusive. Unless noted, on the % scale 0 is the no-effect control and ±100 the full control effect; potency means the concentration at half of the fitted maximal effect.

SMILES | HT1080NT lethal | TDP1 cell CPT | TDP1 cell noCPT | KB-V1 MDR tox | HT1080 IDH1KD tx | KB-3-1 cytotox
Cn1c(=O)c2c(SCC(=O)NC3CCCC3)nc(CC(C)(C)C)nc2n(C)c1=O | 21% | -28% | -14% | i | 15% | i
COc1ccc(CNc2nc(NCc3ccc(OC)c(OC)c3)n(C(=O)c3cccs3)n2)cc1OC | ? | 16µM* | 15µM* | ? | ? | i
O=C1CC(c2ccc3ccccc3c2)NN1 (centres undefined) | 5% | 26µM* | ? | ? | 7% | i
CCC(=O)Nc1cccc(NC(=O)c2cccc([N+](=O)[O-])c2C)c1 | -2% | ? | 23µM* | i | -1% | i
COc1ccc(NC(=O)Oc2ccccc2)cc1Cl | 22% | -13% | -16% | i | 4% | i
CCN1/C(=C/c2cc[n+](C)cc2)C=Cc2cc(C)ccc21 | -5% | 0.23µM* | 0.18µM* | i | ? | 2.9µM*
COc1ccc(NS(=O)(=O)c2cccc(C(=O)N3CCN(C/C=C/c4ccccc4)CC3)c2)cc1 | -7% | 23µM* | 16µM* | ? | -17% | i
COc1ccc(S(=O)(=O)N2CCC[C@@H]2C(=O)N2CCC[C@H]2C(=O)NCc2ccncc2)cc1C | 2% | ? | ? | i | -3% | i
O=C(c1cc(-c2ccccc2)nc2ccccc12)N1N=C(C(F)F)CC1(O)C(F)F (centres undefined) | -6% | -29% | -10% | i | -15% | i
O=C(NCc1ccc(Cl)cc1)c1ccc2oc(=O)n(Cc3ccccc3)c2c1 | / | 21µM* | ? | ? | / | i
COc1ccc(-c2csc(NC(=O)C3=NN(c4ccccc4)C(=O)CC3)n2)cc1 | -2% | 15µM* | 16µM* | ? | -16% | ?
CCC(Nc1ccc(-c2nc(-c3ccccn3)no2)cc1[N+](=O)[O-])c1ccccc1 (centres undefined) | / | ? | ? | i | / | i
CCNc1ncc2nc(-c3cc(F)cc(F)c3)c(=O)n(-c3ccc(OC)cc3)c2n1 | / | 7% | -8% | / | / | /
CC(=O)c1ccc(NC(=O)COc2ccccc2C(=O)Nc2ccccc2)cc1 | -9% | 11µM* | 11µM* | i | -8% | i
O=C1NC[C@@H](CCCCN2C[C@H](Cc3ccccc3)N(Cc3ccccc3)C(=O)C2=O)N(CCc2ccccc2)C1=O | 0% | -13% | -22% | i | 0% | i
CCOc1ccc(CCNC(=O)Cn2ncc3c(=O)oc4ccc(C)cc4c32)cc1 | / | 2% | -3% | i | / | i
COC(=O)c1sc(N2C(=O)c3oc4ccc(C)cc4c(=O)c3C2c2ccc(O)c(OC)c2)nc1C (centres undefined) | / | ? | ? | i | / | i
COC(C[C@@H]1O[C@@H]1C(=O)COCc1ccccc1)OC | 3% | 18µM* | ? | i | -2% | i
CCCCNC(=O)C1(C)CCCCN1C(=O)c1cc(C#N)cs1 (centres undefined) | 18% | 0% | -3% | i | 4% | i
COc1cccc(-n2nnnc2SCC(=O)Nc2ccc(C(C)=O)cc2)c1 | 9% | 26µM* | 23µM* | i | 15% | i
CC(Nc1cccc(C(=O)NC2CC2)c1)c1nnc(-c2ccccc2)o1 (centres undefined) | 1% | -19% | -25% | ? | 10% | i
COCCCNC(=O)C1CCN(c2nc3ccc(C)cc3[nH]2)CC1 | / | -16% | -14% | i | / | i
COc1ccc(C(C(=O)NC2CCCC2)N(C(=O)Cc2cccs2)C2CC2)cc1OC (centres undefined) | 2% | 10% | -2% | i | 8% | i
COCCCNC(=O)c1cccc2c(-c3cccc(C(N)=O)c3)coc12 | -14% | ? | 13µM* | ? | 16% | ?
CC[C@H](C)[C@@H](CO)NC(=O)[C@H]1O[C@@H](n2ccc(N)nc2=O)[C@H](O)[C@@H]1O | 0% | -11% | -7% | i | 13% | i
SMILES | HT1080NT lethal | TDP1 cell CPT | TDP1 cell noCPT | KB-V1 MDR tox | HT1080 IDH1KD tx | KB-3-1 cytotox
FC(F)(F)c1nnc(-c2ccccc2)nc1Sc1ccc(Cl)cc1 | ? | 5.2µM* | 6.5µM* | ? | ? | ?
Cc1ccc(S(=O)(=O)c2c(C)nn(C(C)(C)C)c2OC(=O)c2ccco2)cc1 | 23µM* | -24% | ? | i | ? | i
N#Cc1c(-c2ccc(Cl)cc2)cc(-c2ccccc2)nc1SCC(=O)O | -13% | 18µM* | ? | i | 0% | i
COc1ccc(CN2CCOc3ccc(CN4CCC(Oc5cccnc5)CC4)cc3C2)cc1C | / | -10%[9.04 µM] | ? | / | / | /
CCCCOC(=O)CSc1nnc(-c2ccccc2)o1 | / | 8% | -20% | i | / | i
CC1(c2nnc(Cc3ccccc3)o2)CC(c2ccc([N+](=O)[O-])cc2)=NO1 (centres undefined) | -1% | -43% | ? | i | 0% | i
COc1ccc(C)cc1NC1(c2ccccc2)C(=O)c2ccccc2C1=O | / | 9% | 4% | ? | / | i
O=C(OC1CCOC1=O)c1ccccc1C(=O)c1ccc(Cl)c([N+](=O)[O-])c1 (centres undefined) | 0%[9.24 µM] | ? | -11% | i | ? | i
CC(C)n1cnc(S(=O)(=O)N2CCCC(C(=O)NCc3ccccc3Cl)C2)c1 (centres undefined) | / | -24% | -21% | i | / | i
COc1ccccc1NC(=O)N(C)C[C@@H]1OCc2cn(nn2)CCCC(=O)N([C@H](C)CO)C[C@H]1C | 4% | 9% | 15% | i | 4% | i
CC1CCCCC1NC(=O)/C(C#N)=C/c1ccc2c(c1)OCCO2 (centres undefined) | -14% | ? | ? | ? | -9% | 18µM*
C=CCc1ccc(OCC(O)CN2CCC(Cc3ccccc3)CC2)c(OC)c1 (centres undefined) | ? | ? | ? | 21µM* | -9%[9.24 µM] | i
Cc1cccc(N2CCN(Cc3ccoc3)CC2)c1C | 8% | ? | ? | i | ? | i
COC(C[C@@H]1O[C@H]1C(=O)COCc1ccccc1)OC | 7% | 16µM* | 21µM* | i | 7% | i
O=C(COC(=O)c1ccco1)NC1CCCC1 | -12% | -29% | 0% | i | -5% | i
CC(OC(=O)/C(C#N)=C/c1ccc(N(C)C)cc1)C(=O)N(C)Cc1ccccc1 (centres undefined) | -1% | ? | 12µM* | i | -22% | i
CCc1ccc(CN2C(=O)CCC2(C)C(=O)NC2CCCC2)cc1 (centres undefined) | 4% | ? | ? | 21µM* | 5% | i
